Measured values taken from PubChem BioAssay AID1159580 (chemical genetic matrix, 2015).
Several values for one entry are separate records, joined by “and”; a condition that tells them apart may be missing. Identical values can stand only once. The campaign covered roughly 5,500 compounds. About 2,000 (36%) were called active. Inconclusive results (about 18%) are left out. Cut-off read from the data, not from the text of the source: active = normalized growth mostly below about 0.91 (no sharp cut-off); inconclusive = no clear call, values can overlap the other calls; inactive = mostly above about 0.92. The list shows a part of the results.

Assay: chemical genetic growth profiling, strain panel (AID 1159580);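 note: tested at 20 µM; growth read once vehicle control cultures reached saturation at 30 °C; 1 = growth at the plate median or of vehicle wells; lower values mean less growth of the strain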
Details: growth OD

Measured: normalized growth

CCc1cccc2c3c([nH]c12)C(CC)(CC(=O)O)OCC3 (stereo not given)
inactive: S. cerevisiae deletion strains, locus YKL009W, strain mrt4, active compounds read low 0.965 | S. cerevisiae deletion strains, locus YKL068W, active compounds read low 1 | S. cerevisiae deletion strains, locus YKL085W, strain MDH1 (second series), active compounds read low 0.992 | S. cerevisiae deletion strains, locus YKL085W, strain MDH1, active compounds read low 0.992 | S. cerevisiae deletion strains, locus YKL160W, strain elf1, active compounds read low 0.975 | S. cerevisiae deletion strains, locus YKL190W, strain CNB1, active compounds read low 1 | S. cerevisiae deletion strains, locus YKR001C, strain vps1, active compounds read low 0.98 | S. cerevisiae deletion strains, locus YKR026C, strain gcn3, active compounds read low 0.987 | S. cerevisiae deletion strains, locus YKR091W, strain srl3, active compounds read low 0.978 | S. cerevisiae deletion strains, locus YLL001W, strain dnm1, active compounds read low 0.961 | S. cerevisiae deletion strains, locus YLL026W, active compounds read low 0.99 | S. cerevisiae deletion strains, locus YLL041C, strain sdh2, active compounds read low 0.976 | S. cerevisiae deletion strains, locus YLR027C, strain aat2, active compounds read low 0.987 | S. cerevisiae deletion strains, locus YLR039C, strain RIC1, active compounds read low 0.989 | S. cerevisiae deletion strains, locus YLR058C, strain SHM2, active compounds read low 1.01 | S. cerevisiae deletion strains, locus YLR102C, strain apc9, active compounds read low 1 | S. cerevisiae deletion strains, locus YLR113W, strain HOG1, active compounds read low 0.938 | S. cerevisiae deletion strains, locus YLR221C, strain rsa3, active compounds read low 0.993 | S. cerevisiae deletion strains, locus YLR258W, strain gsy2, active compounds read low 0.994 | S. cerevisiae deletion strains, locus YLR262C, strain YPT6 (second series), active compounds read low 0.93 | S. cerevisiae deletion strains, locus YLR262C, strain YPT6, active compounds read low 0.978 | S. cerevisiae deletion strains, locus YLR268W, strain sec22, active compounds read low 1.05 | S. cerevisiae deletion strains, locus YLR320W, strain mms22, active compounds read low 1.01 | S. cerevisiae deletion strains, locus YLR330W, strain CHS5, active compounds read low 1.01 | S. cerevisiae deletion strains, locus YLR342W, strain FKS1 (second series), active compounds read low 1.03 | S. cerevisiae deletion strains, locus YLR342W, strain FKS1, active compounds read low 0.985 | S. cerevisiae deletion strains, locus YLR357W, strain rsc2, active compounds read low 0.918 | S. cerevisiae deletion strains, locus YLR370C, strain arc18, active compounds read low 0.973 | S. cerevisiae deletion strains, locus YLR371W, strain rom2, active compounds read low 0.987 | S. cerevisiae deletion strains, locus YLR384C, strain iki3, active compounds read low 0.967 | S. cerevisiae deletion strains, locus YLR418C, strain cdc73, active compounds read low 0.995 | S. cerevisiae deletion strains, locus YML016C, strain PPZ1, active compounds read low 1 | S. cerevisiae deletion strains, locus YML032C, strain rad52, active compounds read low 1.01 | S. cerevisiae deletion strains, locus YML120C, strain ndi1, active compounds read low 0.977 | S. cerevisiae deletion strains, locus YML124C, strain tub3, active compounds read low 1 | S. cerevisiae deletion strains, locus YMR058W, strain fet3, active compounds read low 0.993 | S. cerevisiae deletion strains, locus YMR078C, strain ctf18, active compounds read low 1 | S. cerevisiae deletion strains, locus YMR125W, strain sto1, active compounds read low 0.924 | S. cerevisiae deletion strains, locus YMR129W, active compounds read low 0.972 | S. cerevisiae deletion strains, locus YMR205C, strain PFK2, active compounds read low 0.98 | S. cerevisiae deletion strains, locus YMR223W, strain ubp8, active compounds read low 0.99 | S. cerevisiae deletion strains, locus YMR231W, strain pep5, active compounds read low 0.967 | S. cerevisiae deletion strains, locus YMR263W, strain SAP30, active compounds read low 1.01 and 1 | S. cerevisiae deletion strains, locus YMR307W, strain GAS1, active compounds read low 0.923 and 1.01 | S. cerevisiae deletion strains, locus YNL067W, strain RPL9B, active compounds read low 1.02 | S. cerevisiae deletion strains, locus YNL071W, strain lat1, active compounds read low 0.988 | S. cerevisiae deletion strains, locus YNL128W, strain TEP1, active compounds read low 1.01 | S. cerevisiae deletion strains, locus YNL153C, strain GIM3, active compounds read low 1.02 | S. cerevisiae deletion strains, locus YNL175C, strain NOP13, active compounds read low 0.994 | S. cerevisiae deletion strains, locus YNL183C, strain NPR1, active compounds read low 0.93 | S. cerevisiae deletion strains, locus YNL197C, strain WHI3, active compounds read low 0.954 | S. cerevisiae deletion strains, locus YNL209W, strain ssb2, active compounds read low 0.972 | S. cerevisiae deletion strains, locus YNL224C, strain SQS1, active compounds read low 0.987 | S. cerevisiae deletion strains, locus YNL233W, strain BNI4, active compounds read low 1.01 | S. cerevisiae deletion strains, locus YNL248C, strain rpa49, active compounds read low 0.981 | S. cerevisiae deletion strains, locus YNL250W, strain rad50, active compounds read low 0.992 | S. cerevisiae deletion strains, locus YNL271C, strain bni1, active compounds read low 1.01 | S. cerevisiae deletion strains, locus YNL298W, strain CLA4, active compounds read low 0.984 | S. cerevisiae deletion strains, locus YNL307C, strain MCK1, active compounds read low 1 | S. cerevisiae deletion strains, locus YNL322C, strain KRE1 (second series), active compounds read low 0.965 | S. cerevisiae deletion strains, locus YNL322C, strain KRE1, active compounds read low 1 | S. cerevisiae deletion strains, locus YNR049C, strain mso1, active compounds read low 0.963 | S. cerevisiae deletion strains, locus YNR052C, strain pop2, active compounds read low 1.01 | S. cerevisiae deletion strains, locus YOL006C, strain TOP1, active compounds read low 1.08 | S. cerevisiae deletion strains, locus YOL012C, strain htz1 0.943 | S. cerevisiae deletion strains, locus YOL147C, strain pex11, active compounds read low 1 | S. cerevisiae deletion strains, locus YOR001W, strain rrp6, active compounds read low 0.949 | S. cerevisiae deletion strains, locus YOR061W, strain CKA2, active compounds read low 1.01 | S. cerevisiae deletion strains, locus YOR069W, strain VPS5, active compounds read low 1 | S. cerevisiae deletion strains, locus YOR070C, strain gyp1, active compounds read low 0.981 | S. cerevisiae deletion strains, locus YOR080W, strain dia2, active compounds read low 0.972 | S. cerevisiae deletion strains, locus YOR083W, strain WHI5 (second series), active compounds read low 0.978 | S. cerevisiae deletion strains, locus YOR083W, strain WHI5, active compounds read low 0.987 | S. cerevisiae deletion strains, locus YOR106W, strain vam3, active compounds read low 0.969 | S. cerevisiae deletion strains, locus YOR136W, strain idh2, active compounds read low 0.998 | S. cerevisiae deletion strains, locus YOR144C, strain elg1, active compounds read low 1 | S. cerevisiae deletion strains, locus YOR184W, strain ser1, active compounds read low 1.01 | S. cerevisiae deletion strains, locus YOR231W, strain MKK1, active compounds read low 0.986 | S. cerevisiae deletion strains, locus YOR265W, strain rbl2, active compounds read low 1 | S. cerevisiae deletion strains, locus YOR270C, strain vph1, active compounds read low 0.969 | S. cerevisiae deletion strains, locus YOR290C, strain snf2, active compounds read low 1 | S. cerevisiae deletion strains, locus YOR316C, strain cot1, active compounds read low 1 | S. cerevisiae deletion strains, locus YPL051W, strain arl3, active compounds read low 0.994 | S. cerevisiae deletion strains, locus YPL055C, strain LGE1, active compounds read low 0.989 | S. cerevisiae deletion strains, locus YPL078C, strain atp4, active compounds read low 0.963 | S. cerevisiae deletion strains, locus YPL106C, strain sse1, active compounds read low 1.03 | S. cerevisiae deletion strains, locus YPL240C, strain hsp82, active compounds read low 0.976 | S. cerevisiae deletion strains, locus YPL241C, strain CIN2, active compounds read low 1.01 | S. cerevisiae deletion strains, locus YPL256C, strain CLN2, active compounds read low 0.981 | S. cerevisiae deletion strains, locus YPR119W, strain clb2, active compounds read low 1.01 | S. cerevisiae deletion strains, locus YPR141C, strain kar3, active compounds read low 1 | S. cerevisiae deletion strains, locus YPR163C, strain tif3, active compounds read low 1.01 | S. cerevisiae deletion strains, locus YPR167C, strain met16, active compounds read low 1.01 | S. cerevisiae deletion strains, strain wtn01, active compounds read low 0.994 | S. cerevisiae strains, strain wild type, active compounds read low 0.999
